# Compound activity: PubChem, several laboratories
# GAA850 FXN act = FXN promoter activators, primary screen, cell-based, luciferase luminescence, HEK293 lucGAA850; 360,000 compounds, 0.56% hits; activation, % at 6 µM; AID 540364, 2011; HEK293 lucGAA850 FXN promoter luciferase reporter, 24 h; percent of 10 µM SAHA response;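 active = activation above the average of all compounds screened plus 3 SD, cutoff fixed separately per campaign, cut at about 7.5% in these data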
# GalR3 antag = GalR3 antagonists in HEK293 cells, primary screen, cell-based, fluorescence readout; Galanin receptor type 3 (Homo sapiens), O60755; HEK293 GalR3-CNG cAMP membrane potential fluorescence; galR3 body fused to GalR1 C-terminus; inhibition, % at 3 µM; 360,000 compounds, 0.44% hits;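 active = inhibition above the screen-wide average plus 3 SD, cut at about 13% in these data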;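 note: forskolin and galanin both at EC90 stimulate the cells; cAMP rise reported by CNG channel membrane potential dye signal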
# Target sequence (O60755 1-299 limits assumed): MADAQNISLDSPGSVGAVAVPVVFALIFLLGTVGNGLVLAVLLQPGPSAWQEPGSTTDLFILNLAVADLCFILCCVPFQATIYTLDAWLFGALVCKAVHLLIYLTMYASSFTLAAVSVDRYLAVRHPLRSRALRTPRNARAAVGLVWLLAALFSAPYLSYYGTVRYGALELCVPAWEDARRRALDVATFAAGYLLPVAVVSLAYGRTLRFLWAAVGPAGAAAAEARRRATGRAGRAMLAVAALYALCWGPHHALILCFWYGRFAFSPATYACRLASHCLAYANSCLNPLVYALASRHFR
# Hsp70 activator = Hsp70 transcriptional activators, primary screen, cell-based, HeLa, Hsp70 promoter luciferase, luminescence, 10 µM | HeLa Hsp70 promoter luciferase reporter; scaled: vehicle 0, proteasome-inhibitor control 100% | activation, % at 10 µM | 200,000 compounds, 0.04% hits;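 active = activation above the mean across all tested compounds plus 3 SD, cutoff set per campaign, cut at about 5.5% in these data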
# SMARCA2 act = SMARCA2 (BRM) function activators, primary screen, cell-based, luminescence, high throughput; MG213 cells, MMTV-luciferase reporter, dexamethasone, overnight; activation, % at 9.1 µM; 370,000 compounds, 1% hits; in the data active = activation above about 7.8%
# HIF activator = HIF pathway transcriptional activators, primary screen, cell-based, U2OS HRE-luciferase, luminescence; activation, % at 7.5 µM (by protocol); U2OS HRE-luciferase reporter; normalized: DMSO 0%, desferrioxamine 100%; AID 1910, 2009; 300,000 compounds, 0.32% hits;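 active = mean activation of at least 10% of the iron chelator positive control signal, with at least half of replicates also reaching 10%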
# SMARCA2 act conf = SMARCA2 (BRM) function activators, confirmation, cell-based, luminescence, triplicate. shares compounds with SMARCA2 act. MG213 cells, MMTV-luciferase with dexamethasone, overnight; MG213 cells expressing E1A, Rb sequestered; DMSO wells 0%, reference activator 100%. activation, % at 9.1 µM. 3,500 compounds, 30% hits;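 active = activation above its plate's cutoff, the mean activation of tested wells plus 3 SD, cut at about 7.9% in these data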
# GAL4-VP16 Luc = GAL4-VP16 luciferase reporter activation, counter-screen for SMARCA2 (BRM) activator project, cell-based, pG5luc, luminescence, high throughput | shares compounds with SMARCA2 act | HEK293 GAL4-VP16 pG5luc reporter; scaled: DMSO wells 0%, SAHA wells 100% | activation, % at 9.1 µM | 3,500 compounds, 41% hits | AID 686939, 2013;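 active = activation above the solvent-only control well mean plus 3 SD, averaged across control plates, cut at about 5.2% in these data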
# A number is an active result; i = inactive; nt = not tested or not shown. Most compounds without a hit are left out; they make up all but 2.2% or so of the library.
SMILES,GAA850 FXN act,GalR3 antag,Hsp70 activator,SMARCA2 act,HIF activator,SMARCA2 act conf,GAL4-VP16 Luc
COCc1[nH]nc2c1C(c1ccc3c(c1)OCO3)N(Cc1ccccc1)C2=O (stereo not given),nt,i,nt,i,nt,nt,nt
COC(=O)[C@]12C[C@H](CC(=O)NCc3ccc(OC)c(OC)c3)C(=O)N(Cc3ccc(Cl)cc3Cl)C1=C[C@H](COCc1ccccc1)O[C@@H]2C,nt,nt,nt,i,nt,nt,nt
O=C(c1ccccc1)c1nnc(-c2ccccc2F)o1,i,i,i,11,i,i,i
CCOC(=O)[C@@]12CN(C(=O)OC(C)(C)C)CC=C1N(Cc1ccc(OC)cc1)C(=O)[C@H]2CC(=O)NCC12CC3CC(CC(C3)C1)C2,nt,nt,nt,i,nt,nt,nt
O=C(NCCc1ccccc1)OCc1cn(Cc2ccc(Cl)cc2)nn1,nt,nt,nt,i,nt,nt,nt
CCN(CC)C(=O)CC[C@H]1CC[C@]2(CCCN(Cc3nccn3C)C2)O1,nt,nt,nt,i,nt,nt,nt
O=C(COC(=O)c1cc[n+]([O-])cc1)Nc1ccccc1Cl,i,i,i,10.6,i,i,i
O=C(NN=C1CCCCCCC1)c1ccc(F)cc1,i,i,i,i,i,nt,nt
CCCCN1C[C@@H](COCc2ccccc2)Oc2cc(F)ccc2S1(=O)=O,nt,nt,nt,i,nt,nt,nt
CN(C)/C=N/c1nc2ccc3c(c2s1)CCCC3,i,i,i,15,i,18,13
CC(C)(C)Nc1ncnc2c1cnn2-c1ccccc1,i,i,nt,8.3,i,11,13
O=C1c2ccccc2C(=O)c2c(NCCCN(CCO)CCO)cccc21,i,i,i,15,i,40,i
O=C(Nc1ccncc1)Nc1cccc(C(F)(F)F)c1,i,i,nt,i,i,nt,nt
COC(=O)/C=C1\C(=O)N(c2nc3ccccc3s2)C(=S)N1c1ccc(F)cc1,i,i,i,8.6,i,i,i
CCCCN(CC)CCCNC(=O)c1cc2c(=O)n(CC)c3ccccc3c2s1,i,i,nt,14,i,i,8.1
C(=N\NC1=Nc2cccc3cccc1c23)/c1ccccn1,i,i,i,i,i,nt,nt
CCOc1ccc(CCN2C(=O)C3C4CCC(O4)C3C2=O)cc1OCC (stereo not given),i,i,nt,10.3,nt,i,i
CC(COc1cc(F)cc(F)c1)CN1CCC(C(O)(c2ccccc2)c2ccccc2)CC1 (stereo not given),nt,nt,nt,i,nt,nt,nt
COc1ccc2[nH]c3c(c2c1)CCN[C@]31C(=O)N(Cc2ccccc2)c2ccccc21,nt,nt,nt,i,nt,nt,nt
COc1ccc(OC)c(CN(CC(F)(F)F)S(=O)(=O)c2ccccc2Br)c1,nt,i,nt,i,nt,nt,nt
O=C(/C=C/Nc1cccc(C(F)(F)F)c1)c1ccco1,i,i,i,8.7,i,9.2,8.5
COc1ncnc2c1oc1ccccc12,i,i,i,11.6,i,13.4,6.0
CCN(CC)S(=O)(=O)c1cccc(C(=O)N/N=C2\CC(=O)CC(C)(C)C2)c1,i,i,i,i,i,nt,nt
Cc1ccc(NC(=O)COC(=O)C2CCC(=O)N2)c([N+](=O)[O-])c1 (stereo not given),i,i,i,12.6,i,i,i
C[C@H]1Cn2cnc(C(=O)N(C)Cc3ccccc3)c2C(=O)N1,nt,i,nt,i,nt,nt,nt
SMILES,GAA850 FXN act,GalR3 antag,Hsp70 activator,SMARCA2 act,HIF activator,SMARCA2 act conf,GAL4-VP16 Luc
O=C(O)c1ccc(N/N=C/C=C/c2ccccc2)cc1,i,i,nt,8.0,i,i,17.0
COc1ccc(CCNCCC(=O)Nc2c(C)cc(C)cc2C)cc1OC,i,i,i,9.0,i,i,i
CCN1CCN(c2cc(C)c3cc(NC(=S)N4CCN(c5ccccc5)CC4)ccc3n2)CC1,i,i,i,9.1,i,25.9,i
O=C(NCC1(c2ccccc2)CCOCC1)c1ccc(Br)o1,i,i,i,i,i,nt,nt
O=S(=O)(CC1NCCc2ccccc21)NCCc1ccccc1 (stereo not given),nt,nt,nt,i,nt,nt,nt
O=C(CCSc1ccc(Cl)cc1)N1CCN(c2ncccn2)CC1,i,i,i,9.3,i,i,i
CC(=O)Nc1ccc(C(=O)OCCC(C)C)cc1,i,i,i,8.9,i,i,i
COc1ccc2c(c1)c1nc3n(c(=O)c1n2CC(=O)Nc1ccccc1)CCCS3,i,i,nt,10.8,i,i,i
COc1ccc(NC(=O)CSc2nnc(-c3cccs3)o2)cc1Cl,nt,nt,nt,i,nt,nt,nt
CC(C1=CCCCC1)c1cnn(C)c1 (stereo not given),nt,nt,nt,9.4,nt,i,i
CC(=O)OCC(=O)N1CCN(C(=O)C(=O)c2cccc(C(F)(F)F)c2)CC1,nt,i,nt,i,nt,nt,nt
CN(C)c1ccc(N=Nc2cccc3ccoc23)cc1,i,i,nt,9.8,i,i,11.5
CN1CCN(c2ccc(Nc3ccnc4cc(Cl)ccc34)cc2)CC1,i,i,nt,16,i,28,i
C/C(=N/NC(=O)c1ccc2c(c1)OCO2)c1ccc(NC(=O)c2ccc(F)cc2)cc1,i,i,nt,8.3,nt,i,7.2
FC(F)(F)c1ccccc1NC(=S)OC1CCC12CCC(c1ccccc1)CC2 (stereo not given),nt,nt,nt,i,nt,nt,nt
O=C(NC1CCCC1)C(c1ccncc1)N(Cc1ccccc1)C(=O)Cc1cccs1 (stereo not given),i,i,i,i,i,nt,nt
CC(SCc1cc(=O)n2c([nH]c3ccccc32)c1C#N)C(=O)O (stereo not given),i,i,i,11,i,i,i
O=C(NC(=S)Nc1ccccn1)c1cccc([N+](=O)[O-])c1,i,i,nt,8.8,709.1,i,7.5
COc1cccc(NC(=O)Nc2nc(SC)ns2)c1,i,i,nt,i,i,nt,nt
Cc1ccc(SCC(=O)NNC(=O)c2ccccc2)cc1C,i,i,nt,9.6,i,i,i
Cc1cc(C)nc(NC(=O)/C=C/c2cccs2)c1,i,i,i,8.8,i,i,9.9
O=C(NCc1ccco1)c1noc2c1CCCCC2,i,i,i,10.4,i,i,i
Cc1ccc(Nc2nnc(SC3CCOC3=O)s2)cc1 (stereo not given),i,i,i,i,i,nt,nt
O=C(COC(=O)c1ccc([N+](=O)[O-])s1)Nc1ccccc1,i,i,i,i,i,nt,nt
COC(=O)[C@]12C[C@H](CC(=O)N3CCCC3)C(=O)N(Cc3cccc4ccccc34)C1=C[C@H](C(C)(C)C)O[C@@H]2C,nt,nt,nt,i,nt,nt,nt
CCN(CC)CCNC(=O)c1cc2c(=O)n(C)c3ccccc3c2s1,i,i,nt,14,i,14,i
O=C(NCCC1=CCCCC1)NC1CCCCC1,i,i,i,8.7,i,8.1,8.7
CCOC(=O)c1ccc2[nH]c3c(c2c1)CCCC3C(=O)OCC (stereo not given),i,i,i,i,i,nt,nt
CCn1c([N+](=O)[O-])nc2c1c(=O)[nH]c(=O)n2C,i,i,i,19.4,i,55.8,i
COc1ccc(Nc2nc(N)c3ccccc3n2)c(OC)c1,i,i,nt,10.8,i,9.0,7.5
